Target: P2RY8
Assay: pooled miR-30 sensor sort-seq; sequence = guide strand
Settings: shRNA
Further: reference of the scale not given here.

**Q.** How did the sensor-assay potency score (higher = more potent) turn out when TTGATCATGAAGATGACCGACG was run?
**A.** The sensor-assay potency score (higher = more potent) was -0.289.

**Q.** TCAACCAGTGAACAGACTGAGT was tested. Which sensor-assay potency score (higher = more potent) did it give?
**A.** Its sensor-assay potency score (higher = more potent) is -1.22.

**Q.** Which sensor-assay potency score (higher = more potent) does the source give for TTCAGCTTTGGAACAGTCTAGA here?
**A.** The sensor-assay potency score (higher = more potent) was -0.295.

**Q.** With TTTTCCATCTTAAAACATGTGT as the sequence, how does the sensor-assay potency score (higher = more potent) read?
**A.** Its sensor-assay potency score (higher = more potent) is -0.223.

**Q.** With TACTGTGAAGATGCTACTCTGA as the sequence, how does the sensor-assay potency score (higher = more potent) read?
**A.** The sensor-assay potency score (higher = more potent) was -0.29.

**Q.** Which sensor-assay potency score (higher = more potent) does the source give for TTGCTTTCTAGGGTTCAGCTTT here?
**A.** The sensor-assay potency score (higher = more potent) was -0.874.

**Q.** TACACGTGGTAGTAGCTCTTGC was tested. Which sensor-assay potency score (higher = more potent) did it give?
**A.** Its sensor-assay potency score (higher = more potent) is -0.559.

**Q.** How did the sensor-assay potency score (higher = more potent) turn out when TTGAGGACGTCGAAGCAGGTGA was run?
**A.** The sensor-assay potency score (higher = more potent) was -0.556.

**Q.** How did the sensor-assay potency score (higher = more potent) turn out when TTCATTACTAAACCATCTCTGT was run?
**A.** Its sensor-assay potency score (higher = more potent) is -0.448.

**Q.** How did the sensor-assay potency score (higher = more potent) turn out when TGGAACAGTCTAGAGAAGCAGG was run?
**A.** The sensor-assay potency score (higher = more potent) was -1.38.

**Q.** TTTCACTCAAAGCTCAACCAGT was tested. Which sensor-assay potency score (higher = more potent) did it give?
**A.** The sensor-assay potency score (higher = more potent) was 0.0389.

Target: P4HA2
Assay: as above
Settings: shRNA

**Q.** For TTGCAACCTGTAACAATTCTGC, which sensor-assay potency score (higher = more potent) is on record?
**A.** The sensor-assay potency score (higher = more potent) was -0.407.

**Q.** For TAGACAGCTAACTCTGCTGCAG, which sensor-assay potency score (higher = more potent) is on record?
**A.** Its sensor-assay potency score (higher = more potent) is -0.415.

**Q.** TTATTGGAGACCCACTTGCAGC was tested. Which sensor-assay potency score (higher = more potent) did it give?
**A.** The sensor-assay potency score (higher = more potent) was -1.45.

**Q.** With TTAACGTTTTTTCTCTCTCTTC as the sequence, how does the sensor-assay potency score (higher = more potent) read?
**A.** The sensor-assay potency score (higher = more potent) was -0.749.

**Q.** Which sensor-assay potency score (higher = more potent) does the source give for TTGTACCAGAACACAGCTGTAC here?
**A.** Its sensor-assay potency score (higher = more potent) is -0.305.

**Q.** TTTAGGTTTTGCGATCTCCTTG was tested. Which sensor-assay potency score (higher = more potent) did it give?
**A.** Its sensor-assay potency score (higher = more potent) is -0.309.

**Q.** For TATCTCGTCCTCATCAGTGGGG, which sensor-assay potency score (higher = more potent) is on record?
**A.** The sensor-assay potency score (higher = more potent) was 0.413.

**Q.** Which sensor-assay potency score (higher = more potent) does the source give for TTAAGAAACGTCGCTAACCTAT here?
**A.** Its sensor-assay potency score (higher = more potent) is -0.763.

**Q.** With TAATCTTGGAAAGCTTGGCTTC as the sequence, how does the sensor-assay potency score (higher = more potent) read?
**A.** Its sensor-assay potency score (higher = more potent) is -0.909.

**Q.** Which sensor-assay potency score (higher = more potent) does the source give for TTAGGTTTTGCGATCTCCTTGA here?
**A.** Its sensor-assay potency score (higher = more potent) is 0.73.

**Q.** How did the sensor-assay potency score (higher = more potent) turn out when TTCTACATCACTCATGTAGTTA was run?
**A.** Its sensor-assay potency score (higher = more potent) is -0.685.

**Q.** How did the sensor-assay potency score (higher = more potent) turn out when TTGCCTGGTACTTGGTTCCTGG was run?
**A.** The sensor-assay potency score (higher = more potent) was -0.843.

Source: the OligoGym collection
